Cruzain inh noDet: cruzain (T. cruzi) inhibition without detergent; actives 2.3% (n = 200,000); purified cruzain, Z-FR-AMC fluorescence, no detergent; Potency, µM, actives largely listed as inhibitors; P25779; AID 1476; further: nearly all actives have a fitted effect of over 40% in size
Target sequence (P25779 123-467 limits assumed): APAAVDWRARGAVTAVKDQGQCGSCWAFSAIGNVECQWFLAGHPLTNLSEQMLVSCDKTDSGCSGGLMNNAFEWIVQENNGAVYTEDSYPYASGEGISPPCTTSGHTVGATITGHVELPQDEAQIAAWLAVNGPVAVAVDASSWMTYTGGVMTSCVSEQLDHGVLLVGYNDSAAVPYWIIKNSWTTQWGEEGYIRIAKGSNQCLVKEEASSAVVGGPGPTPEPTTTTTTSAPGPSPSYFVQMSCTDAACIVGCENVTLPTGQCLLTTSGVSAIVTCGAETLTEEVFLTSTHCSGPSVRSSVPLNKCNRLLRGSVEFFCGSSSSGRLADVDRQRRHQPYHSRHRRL
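Detergent-free condition (0.00005% Triton X-100) in acetate buffer pH 5.5 with DTT. 1.5 nM enzyme and compound were pre-mixed 15 min, then 2 uM Z-FR-AMC substrate added; reaction progress from fluorescence change between first and third reads (60 s).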
Cruzain Triton: blocks cruzain activity in presence of Triton detergent | AID 1478 | actives 0.43% (n = 200,000) | Potency, µM, usual class: inhibitors | purified cruzain, Z-FR-AMC fluorescence, 0.01% Triton; further: nearly all actives have a fitted effect of over 40% in size
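Detergent-containing arm of a paired screen for aggregation-based inhibition: 0.01% Triton X-100 present. Cruzain at 1.5 nM cleaved 2 uM Z-FR-AMC at pH 5.5 with 5 mM DTT; AMC fluorescence gain over 60 s measured activity.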
Hits are given with their value; n = inactive; u = inconclusive. Compounds with a hit are over-represented: about 2.5% of the library has one in this group of screens. The call rests on the fitted dose curve; in most records, active means well fitted curve in the direction sought with a large enough effect; inconclusive means small, poorly fitted or top-dose-only effect, or another doubt; inactive means no such curve, though single readings can be large; an effect the other way counts as inactive or inconclusive.

SMILES	Cruzain inh noDet	Cruzain Triton
CCOC(=O)c1c(/N=C/c2c(O)n(-c3ccccc3F)c(=S)[nH]c2=O)sc2c1CCCC2	16µM	n
COCCn1c(C)cc(O)c(C(c2ccccc2)N2CCN(c3ccc(F)cc3)CC2)c1=O (stereo unspecified)	n	n
CCOc1ccc(NC(=O)CC2C(=O)N(c3ccccc3)C(=O)N2CCc2sccc2C)cc1 (stereo unspecified)	n	n
CCn1c(=O)c2cc(C(=O)NCCc3ccc(OC)c(OC)c3)sc2c2ccccc21	n	n
O=C(Nc1ccccc1)c1ccc(Nc2c([N+](=O)[O-])cc([N+](=O)[O-])c3ccccc23)cc1	10µM	n
CCN(CC)c1ccc(C(=O)N2CCC(c3c[nH]c4ccccc34)(c3c[nH]c4ccccc34)CC2)cc1	10µM	n
COc1ccc(/C=C/C(=O)Nc2nc(-c3cccs3)ns2)cc1	n	n
Cc1cccc(-n2c(/C=C/c3ccccc3O)nc3ccccc3c2=O)c1	u	n
O=C(NCc1ccc(-c2nc3ccccc3s2)cc1)c1ccc(Br)o1	u	n
Cc1cc2oc(=O)cc(CSc3nnc(C)n3N)c2cc1C(C)C	n	n
CCSc1nc(-c2ccc(Cl)cc2)nc2c1Cc1c(CO)cnc(C)c1O2	n	n
COc1ccc(NC(=O)COC(=O)c2ccc(OCc3ccc(Cl)cc3Cl)c(OC)c2)c(OC)c1	u	n
CCCN(CCC)CCCNC(=O)c1cc2c(=O)n(C)c3ccccc3c2s1	u	n
COC(=O)c1cccc(Nc2c(-c3cc(Br)ccc3O)nc3nc[nH]n23)c1	n	n
Nc1c(-c2nc(-c3ccccc3)no2)nnn1CC(=O)Nc1cccc(F)c1	31.6µM	n
O=C(Nc1cccc2cccnc12)c1cccc2ccccc12	n	n
COc1cc2nc(SCc3ccc(Cl)cc3Cl)n(Cc3cccs3)c(=N)c2cc1OC	7.9µM	n
